High-throughput results deposited in PubChem by several laboratories.
HDAC3 inhib = blocks human histone deacetylase 3; recombinant HDAC3, fluorogenic peptide/trypsin coupled, fluorescence; inhibition, % at 8.3 µM; 0.15% of 320,000 active; in the data active means inhibition above about 26%, passing the limit was not always enough; inconclusive means no clear call, values can overlap the other calls
Target sequence (O15379 whole entry, looked up): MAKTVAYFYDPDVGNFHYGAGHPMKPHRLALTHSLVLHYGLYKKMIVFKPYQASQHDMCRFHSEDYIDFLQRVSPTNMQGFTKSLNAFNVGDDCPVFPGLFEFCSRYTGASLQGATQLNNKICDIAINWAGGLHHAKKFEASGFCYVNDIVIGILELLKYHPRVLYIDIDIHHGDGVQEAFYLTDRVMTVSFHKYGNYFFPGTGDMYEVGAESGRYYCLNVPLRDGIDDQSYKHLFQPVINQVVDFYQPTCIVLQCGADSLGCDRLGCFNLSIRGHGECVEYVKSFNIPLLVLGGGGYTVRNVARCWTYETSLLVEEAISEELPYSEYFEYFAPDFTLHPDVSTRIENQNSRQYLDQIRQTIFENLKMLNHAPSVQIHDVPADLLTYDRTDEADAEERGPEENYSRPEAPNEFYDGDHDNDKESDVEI
NALP1 yeast inh = inhibitors of NALP1 inflammasome in yeast; AID 2071; S. cerevisiae NALP1/ASC/caspase-1 growth, X-gal OD620, 72 h; 0.61% of 280,000 active; inhibition, % at 10 µM; in the data active means inhibition mostly above about 24%, no sharp cut-off; inactive means mostly below about 32%
PolyA inhibitor = inhibitors of polyadenylation in S. cerevisiae. S. cerevisiae SKY197-pL101 polyadenylation reporter, beta-gal luminescence; efflux-impaired pdr1/pdr3 knockout yeast; score 100 = 6 SD above DMSO. activity score, % at 12 µM. 0.02% of 300,000 active;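 active means lowest replicate activity score at least 50, where 100 means six control SD above control mean; inconclusive means lowest score under 50 but half or more replicates reach 50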;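 further: yeast exposed to compound for 9 h at 30 °C; higher score means more reporter readthrough which indicates perturbed polyadenylation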
NALP3 yeast inh = NALP3 inhibition in yeast; inhibition, % at 10 µM; Yeast reconstituted NLRP3/ASC/caspase-1, beta-gal luminescence, 24 h; 0.39% of 330,000 active;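 active means inhibition of 50% or more; inactive means inhibition below 50%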
Efflux pump mplx = antifungal efflux pump inhibition, Nile Red retention. inhibition, % at 10 µM. AID 485275. 0.44% of 330,000 active. S. cerevisiae Candida pump triplex;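 active means plate passing quality check with inhibition over a set limit, or well fluorescence over plate mean plus 4 SD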;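 further: Nile Red retained in pooled yeast measured as flow cytometry median fluorescence; higher means more Nile Red kept so more efflux inhibition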
JMJD2C inh = human JMJD2C demethylase inhibition; Q9H3R0; GST-JMJD2C(1-420) H3K9me3 demethylation, DELFIA europium; inhibition, % at 2.35 µM; 0.069% of 330,000 active;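 active means more than half of a compound's replicate wells show inhibition beyond 50%, single wells judged on their own value; inconclusive means some, but no more than half, of replicates pass 50% inhibition; inactive means no replicate passes 50% inhibition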;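 further: signal counts dimethyl H3K9 product captured on neutravidin plate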
NALP3 yeast conf = NALP3 inhibition confirmation in yeast | shares compounds with NALP3 yeast inh | yeast expressing human NALP3, luminescence | inhibition, % at 10 µM | 81% of 1,300 active; in the data active means inhibition above about 48%
Casp1 ASC ctr = active in yeast caspase-1-ASC counter-screen for NALP3 inhibitors; inhibition, % at 10 µM; shares compounds with NALP3 yeast inh; yeast expressing Caspase-1-ASC, luminescence counter screen; 66% of 1,000 active; AID 488784
NALP3 yeast rt = confirmation retest of NALP3 inhibitors in yeast. shares compounds with NALP3 yeast inh. yeast expressing human NALP3, luminescence read-out. inhibition, % at 10 µM. 53% of 1,000 active
A number is an active result; – = inactive; ? = inconclusive; · = no result shown. This is a sample that favours compounds with a hit; in the whole collection about 1.5% have one here. Unless noted, no stated cut-off is given here; in the data, active means inhibition above about 50%; inactive means the rest.

SMILES | HDAC3 inhib | NALP1 yeast inh | PolyA inhibitor | NALP3 yeast inh | Efflux pump mplx | JMJD2C inh | NALP3 yeast conf | Casp1 ASC ctr | NALP3 yeast rt
O=C(COC(=O)COc1ccc(Cl)cc1)NC1CCCC1 | – | · | · | – | – | – | · | · | ·
FC(F)(F)c1cccc(N2CCc3cn[nH]c32)c1 | – | · | – | 97 | – | – | 99 | 99 | 97
Cn1c(=O)[nH]c(=O)c2c1[nH]c(=S)n2CCCc1ccccc1 | · | – | – | – | · | – | · | · | ·
Nc1ncc(Br)cc1S(=O)(=O)N1CCCCCC1 | – | – | – | 52.7 | – | – | 59.0 | 56.0 | –
Cc1ccc(S(=O)(=O)CC(=O)Nc2nc(C(C)(C)C)cs2)cc1 | – | – | – | 51 | – | – | 73 | 61 | –
CN1c2ccccc2Sc2cc(N)ccc21 | – | 51.8 | – | 64.3 | – | – | – | 73.6 | 61.1
Cc1ccc(S(=O)(=O)N2CCCC2)cc1C(=O)Nc1ccc(-n2cnnn2)cc1 | – | · | · | – | – | – | · | · | ·
CCOC(=O)/C(C#N)=C/C1=C(N2CCOCC2)CC(C)(C)OC1 | · | – | – | – | – | – | · | · | ·
O=C(Nc1ccncc1)Nc1cc(Cl)ccc1Cl | – | – | – | – | – | – | · | · | ·
CC(Oc1ccc2ccccc2c1)C(=O)NNC(=O)Nc1ccccc1F (centres undefined) | – | – | – | – | – | – | · | · | ·
On1onc2c3cc(-c4ccccc4)nc3ccc21 | – | – | · | 50.6 | – | – | 71.5 | · | ·
CO/N=C/NC(=O)Cc1cn(-c2ncc(C(F)(F)F)cc2Cl)c2ccccc12 | – | – | – | 56 | – | – | 64 | – | –
CN(C)S(=O)(=O)NCCNC(=O)c1cc(OCC(F)(F)F)ccc1OCC(F)(F)F | – | – | – | – | – | – | · | · | ·
O=S(=O)(c1ccc(Br)s1)N1CCN(CCc2ccccc2)CC1 | – | · | · | 60.8 | – | – | 63.0 | – | –
Nc1ccc(Br)cc1-c1nc2ccccc2[nH]c1=O | – | – | – | 54 | – | – | – | · | ·
COC(=O)c1cc(S(=O)(=O)C(C)C)c(S(C)=O)s1 (centres undefined) | – | – | – | – | – | – | · | · | ·
COc1ccc(CN2CCNC(=O)C2CC(=O)N(C)Cc2nc(C)cs2)c(OC)c1 (centres undefined) | – | – | – | – | – | – | · | · | ·
O=Cc1ccc(OCC(=O)NCC2CCCO2)cc1 (centres undefined) | – | – | – | – | – | – | · | · | ·
COC(=O)[C@@H](c1ccccc1)N(C)S(=O)(=O)c1cccc(S(=O)(=O)N(C)[C@@H](C(=O)OC)c2ccccc2)c1 | – | – | – | – | – | – | · | · | ·
Cc1ccccc1OCCC(=O)OCC(=O)Nc1c(F)cccc1F | – | · | – | – | – | – | · | · | ·
Cc1cc([N+](=O)[O-])nn1CC(=O)N/N=C/c1ccccc1O | – | – | – | – | – | – | · | · | ·
C[C@]12CC[C@H](O)CC1=CCC1C2CC[C@@]2(C)C1CCC21OCCO1 (some centres undefined) | – | · | · | 57 | – | – | 63 | · | ·
OCC1(Cc2ccc(Cl)cc2)CCN(Cc2ccccc2F)CC1 | – | – | – | – | – | – | · | · | ·
O=C(Nc1ccc(Cl)cc1)c1cccs1 | – | · | – | 60 | – | – | 77 | 55 | 65
Clc1cncc(Cl)c1N/N=C/c1ccncc1 | · | – | – | 64.9 | – | – | – | · | ·
Cc1ccccc1OCC(=O)Nc1nnc(COc2ccccc2)s1 | – | – | – | – | – | – | · | · | ·
CCc1sc(C(=O)Nc2nccs2)cc1C | – | – | – | 53 | – | – | 72 | 81 | 70
Oc1ccc(N=Cc2ccc(OCc3ccccc3)cc2)cc1 | – | – | – | 50.9 | – | – | – | · | ·
O=C(O)c1ccc(S(=O)(=O)/N=C2\C=C(Nc3ccccc3F)C(=O)c3ccccc32)cc1 | – | 80 | – | 94 | – | – | 83 | 99 | 97
COc1ccc2oc(=Nc3cccc(F)c3)c(C(N)=O)cc2c1 | – | – | – | 50 | – | – | 62 | 63 | –
